Drawing on PMC7862700, “An all-to-all approach to the identification of sequence-specific readers for epigenetic DNA modifications on cytosine”, this text covers binding signal for two sequences.

Common to all, as to experiment: DAPPL (digital affinity profiling via proximity ligation, sequencing); 10 mM Tris-HCl pH 7.5, 50 mM NaCl, 1 mM DTT, 4% glycerol, room temperature, 30 min; GST-TFs on glutathione beads, 16-mer random dsDNA library, 0.1% formaldehyde crosslink after washing; high values mean tight binding
One assay addresses T1, FLI1 (Homo sapiens, UniProt Q01543 1-452).
T1 sequence: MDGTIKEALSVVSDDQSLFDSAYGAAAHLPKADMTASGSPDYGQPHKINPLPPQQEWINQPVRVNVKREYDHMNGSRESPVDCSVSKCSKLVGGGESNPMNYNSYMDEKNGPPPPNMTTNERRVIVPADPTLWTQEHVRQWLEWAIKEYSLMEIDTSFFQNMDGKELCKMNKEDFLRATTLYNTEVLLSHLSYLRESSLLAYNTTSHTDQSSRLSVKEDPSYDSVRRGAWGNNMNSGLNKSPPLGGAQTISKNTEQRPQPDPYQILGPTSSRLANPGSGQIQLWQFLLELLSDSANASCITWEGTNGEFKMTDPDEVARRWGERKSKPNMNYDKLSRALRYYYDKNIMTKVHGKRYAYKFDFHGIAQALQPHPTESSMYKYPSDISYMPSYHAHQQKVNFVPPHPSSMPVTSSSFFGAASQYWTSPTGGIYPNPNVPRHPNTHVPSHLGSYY
The note with it: protein: recombinant; tags: N-terminal GST; dsDNA, one strand shown. Put shortly: (§1)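 Human transcription factors fused to GST were expressed in yeast, captured on glutathione beads, given DNA barcodes and pooled with a GST-only negative control. Pools were incubated with 200 nmole of a 16-mer random double-stranded DNA library in Tris/NaCl/DTT/glycerol buffer at room temperature for 30 min. They were then washed, crosslinked with 0.1% formaldehyde, proximity-ligated (BsaI/T4 ligase, 1 h, 37 °C), PCR-amplified and sequenced on an Illumina NextSeq500. Binding signal is each 6-mer's read frequency for a factor divided by its frequency for the GST control.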

Another assay addresses T2, ELK1 (Homo sapiens, UniProt P19419 1-428).
T2 sequence: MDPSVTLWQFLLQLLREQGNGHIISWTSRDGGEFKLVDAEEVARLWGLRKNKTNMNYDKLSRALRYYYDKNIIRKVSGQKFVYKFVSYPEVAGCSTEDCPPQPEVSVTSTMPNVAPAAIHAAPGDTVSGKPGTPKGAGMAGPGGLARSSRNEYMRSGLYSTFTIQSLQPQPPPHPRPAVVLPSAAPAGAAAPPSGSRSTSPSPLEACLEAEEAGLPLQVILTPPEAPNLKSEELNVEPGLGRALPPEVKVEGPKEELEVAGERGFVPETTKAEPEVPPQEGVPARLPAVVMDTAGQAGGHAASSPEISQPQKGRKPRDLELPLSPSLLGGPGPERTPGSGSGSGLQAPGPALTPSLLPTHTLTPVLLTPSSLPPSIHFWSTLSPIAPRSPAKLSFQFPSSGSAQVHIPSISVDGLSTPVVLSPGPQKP
The note with it: protein: recombinant; tags: N-terminal GST; dsDNA, one strand shown. Put shortly: as §1

The next assay deals with T3, GABPA (Homo sapiens, UniProt Q06546 1-454).
T3 sequence: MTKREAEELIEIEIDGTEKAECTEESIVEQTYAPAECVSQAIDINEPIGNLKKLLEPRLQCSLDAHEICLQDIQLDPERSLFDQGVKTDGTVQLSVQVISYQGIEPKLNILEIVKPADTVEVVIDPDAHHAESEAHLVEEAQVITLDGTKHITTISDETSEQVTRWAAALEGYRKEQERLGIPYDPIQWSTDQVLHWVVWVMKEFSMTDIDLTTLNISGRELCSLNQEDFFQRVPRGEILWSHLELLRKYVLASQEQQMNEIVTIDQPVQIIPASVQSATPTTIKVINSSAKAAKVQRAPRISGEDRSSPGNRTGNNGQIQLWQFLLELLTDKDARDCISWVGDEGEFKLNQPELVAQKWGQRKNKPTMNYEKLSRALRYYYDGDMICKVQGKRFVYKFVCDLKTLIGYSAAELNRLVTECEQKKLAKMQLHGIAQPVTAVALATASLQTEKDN
The note with it: protein: recombinant; tags: N-terminal GST; dsDNA, one strand shown. Put shortly:
as §1

The next assay has as its target T4, ERG (Homo sapiens, UniProt P11308 1-479).
T4 sequence: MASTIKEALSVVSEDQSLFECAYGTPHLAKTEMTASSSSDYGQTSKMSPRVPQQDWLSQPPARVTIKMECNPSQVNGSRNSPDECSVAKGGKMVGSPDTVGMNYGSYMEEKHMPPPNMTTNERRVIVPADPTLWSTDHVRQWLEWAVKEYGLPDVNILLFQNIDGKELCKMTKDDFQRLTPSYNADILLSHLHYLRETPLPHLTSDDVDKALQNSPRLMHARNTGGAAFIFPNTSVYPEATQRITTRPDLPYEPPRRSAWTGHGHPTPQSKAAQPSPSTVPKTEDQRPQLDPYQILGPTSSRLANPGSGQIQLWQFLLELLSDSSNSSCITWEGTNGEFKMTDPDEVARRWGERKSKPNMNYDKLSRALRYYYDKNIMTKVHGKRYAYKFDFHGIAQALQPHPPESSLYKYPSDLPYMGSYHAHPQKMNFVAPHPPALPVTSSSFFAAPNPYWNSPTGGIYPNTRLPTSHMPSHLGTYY
The note with it: protein: recombinant; tags: N-terminal GST; dsDNA, one strand shown. Put shortly:
as §1

The next assay addresses ELF1 (Homo sapiens, UniProt P32519 1-619). The note with it: protein: recombinant; tags: N-terminal GST; dsDNA, one strand shown. The essentials: as §1
The next assay concerns the target T5, EHF (Homo sapiens, UniProt Q9NZC4 1-300).
T5 sequence: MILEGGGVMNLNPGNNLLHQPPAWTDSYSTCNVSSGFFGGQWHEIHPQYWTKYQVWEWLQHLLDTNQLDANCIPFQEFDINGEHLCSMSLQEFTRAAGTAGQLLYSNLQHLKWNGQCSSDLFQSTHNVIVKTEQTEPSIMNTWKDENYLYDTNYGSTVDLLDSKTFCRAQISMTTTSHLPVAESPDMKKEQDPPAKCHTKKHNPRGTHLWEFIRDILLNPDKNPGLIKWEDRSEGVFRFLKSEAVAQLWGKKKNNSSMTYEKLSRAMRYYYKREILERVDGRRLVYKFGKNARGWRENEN
The following applies: protein: recombinant; tags: N-terminal GST; dsDNA, one strand shown. The essentials:
as §1

In another assay the target is SPIB (Homo sapiens, UniProt Q01892 1-262). The following applies: protein: recombinant; tags: N-terminal GST; dsDNA, one strand shown. Put shortly: as §1
SPIB, sequence (Q01892 whole entry): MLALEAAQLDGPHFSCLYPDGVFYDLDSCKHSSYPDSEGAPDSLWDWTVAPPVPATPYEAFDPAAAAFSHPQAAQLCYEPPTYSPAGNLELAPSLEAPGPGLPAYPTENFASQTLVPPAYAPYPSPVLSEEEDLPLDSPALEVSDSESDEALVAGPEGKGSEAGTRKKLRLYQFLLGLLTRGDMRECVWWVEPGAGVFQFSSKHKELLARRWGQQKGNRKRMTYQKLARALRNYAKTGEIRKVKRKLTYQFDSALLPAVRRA
Another assay has as its target T6, ELK3 (Homo sapiens, UniProt P41970 1-407).
T6 sequence: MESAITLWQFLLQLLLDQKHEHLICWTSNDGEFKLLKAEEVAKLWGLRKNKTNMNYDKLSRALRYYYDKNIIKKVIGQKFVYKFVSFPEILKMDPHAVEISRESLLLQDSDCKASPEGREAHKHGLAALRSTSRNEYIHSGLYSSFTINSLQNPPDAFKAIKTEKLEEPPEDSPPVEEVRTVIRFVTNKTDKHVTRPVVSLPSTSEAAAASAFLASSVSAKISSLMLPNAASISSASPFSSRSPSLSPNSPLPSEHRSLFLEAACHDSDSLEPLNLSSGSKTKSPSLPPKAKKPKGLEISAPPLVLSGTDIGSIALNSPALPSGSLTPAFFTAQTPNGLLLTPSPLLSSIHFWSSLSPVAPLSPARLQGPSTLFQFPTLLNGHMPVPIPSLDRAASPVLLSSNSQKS
The note with it: protein: recombinant; tags: N-terminal GST; dsDNA, one strand shown. The essentials:
as §1

In another assay the target is T7, ELK4 (Homo sapiens, UniProt P28324-2 1-405).
T7 sequence: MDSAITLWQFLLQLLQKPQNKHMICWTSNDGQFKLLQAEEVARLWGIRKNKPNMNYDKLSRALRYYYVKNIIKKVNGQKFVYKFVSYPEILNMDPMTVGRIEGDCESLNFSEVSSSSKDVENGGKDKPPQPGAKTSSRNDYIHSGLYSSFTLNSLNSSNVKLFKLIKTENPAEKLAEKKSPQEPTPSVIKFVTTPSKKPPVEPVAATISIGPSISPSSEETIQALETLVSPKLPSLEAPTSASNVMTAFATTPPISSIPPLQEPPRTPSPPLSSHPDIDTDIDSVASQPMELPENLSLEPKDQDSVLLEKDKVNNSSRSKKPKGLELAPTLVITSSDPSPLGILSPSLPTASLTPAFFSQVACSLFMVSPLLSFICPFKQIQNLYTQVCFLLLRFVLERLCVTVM
The note with it: protein: recombinant; tags: N-terminal GST; dsDNA, one strand shown. Put shortly: as §1

The target of a further assay is T8, ETV2 (Homo sapiens, UniProt O00321 1-342).
T8 sequence: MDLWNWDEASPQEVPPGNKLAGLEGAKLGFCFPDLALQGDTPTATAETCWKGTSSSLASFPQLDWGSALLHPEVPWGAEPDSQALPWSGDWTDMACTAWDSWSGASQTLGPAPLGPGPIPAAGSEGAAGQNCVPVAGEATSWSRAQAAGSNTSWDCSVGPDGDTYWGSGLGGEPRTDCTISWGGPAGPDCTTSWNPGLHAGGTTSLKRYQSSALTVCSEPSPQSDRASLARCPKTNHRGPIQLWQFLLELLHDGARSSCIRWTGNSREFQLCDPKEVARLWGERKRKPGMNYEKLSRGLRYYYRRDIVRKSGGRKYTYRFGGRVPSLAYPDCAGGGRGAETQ
The following applies: protein: recombinant; tags: N-terminal GST; dsDNA, one strand shown. The essentials: as §1

In a further assay the target is T9, ETV3L (Homo sapiens, UniProt Q6ZN32 1-361).
T9 sequence: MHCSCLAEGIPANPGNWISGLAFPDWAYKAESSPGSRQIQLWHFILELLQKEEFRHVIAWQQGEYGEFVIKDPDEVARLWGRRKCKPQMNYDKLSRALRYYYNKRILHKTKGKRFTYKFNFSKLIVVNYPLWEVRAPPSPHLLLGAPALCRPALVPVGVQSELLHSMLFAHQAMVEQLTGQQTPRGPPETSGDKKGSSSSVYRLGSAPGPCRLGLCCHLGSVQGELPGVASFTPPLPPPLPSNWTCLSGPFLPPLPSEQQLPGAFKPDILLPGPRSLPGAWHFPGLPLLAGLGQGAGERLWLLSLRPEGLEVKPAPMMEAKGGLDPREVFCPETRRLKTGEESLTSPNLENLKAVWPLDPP
The note with it: protein: recombinant; tags: N-terminal GST; dsDNA, one strand shown. Put shortly: as §1

The target in a further assay is T10, ETV7 (Homo sapiens, UniProt Q9Y603 1-341).
T10 sequence: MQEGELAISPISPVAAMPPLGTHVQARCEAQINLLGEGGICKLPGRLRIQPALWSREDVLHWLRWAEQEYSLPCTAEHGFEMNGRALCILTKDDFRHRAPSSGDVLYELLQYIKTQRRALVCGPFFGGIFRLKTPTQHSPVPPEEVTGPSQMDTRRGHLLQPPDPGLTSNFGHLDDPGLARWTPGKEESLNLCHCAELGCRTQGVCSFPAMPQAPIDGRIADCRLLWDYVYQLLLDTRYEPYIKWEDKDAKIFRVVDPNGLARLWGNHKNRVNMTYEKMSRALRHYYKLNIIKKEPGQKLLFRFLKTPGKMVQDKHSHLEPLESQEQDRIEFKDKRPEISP
The note with it: protein: recombinant; tags: N-terminal GST; dsDNA, one strand shown. Put shortly: as §1

The next assay deals with T11, ETV3 (Homo sapiens, UniProt P41162-2 1-143).
T11 sequence: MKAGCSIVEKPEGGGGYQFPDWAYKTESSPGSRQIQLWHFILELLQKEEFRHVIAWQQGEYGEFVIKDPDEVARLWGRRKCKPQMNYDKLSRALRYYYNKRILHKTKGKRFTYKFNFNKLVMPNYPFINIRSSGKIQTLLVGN
The following applies: protein: recombinant; tags: N-terminal GST; dsDNA, one strand shown. Put shortly:
as §1

The target in the next assay is HSF1 (Homo sapiens, UniProt Q00613 1-529). The note with it: protein: recombinant; tags: N-terminal GST; chain copies: 3; dsDNA, one strand shown. Put shortly: as §1
HSF1, sequence (Q00613 whole entry): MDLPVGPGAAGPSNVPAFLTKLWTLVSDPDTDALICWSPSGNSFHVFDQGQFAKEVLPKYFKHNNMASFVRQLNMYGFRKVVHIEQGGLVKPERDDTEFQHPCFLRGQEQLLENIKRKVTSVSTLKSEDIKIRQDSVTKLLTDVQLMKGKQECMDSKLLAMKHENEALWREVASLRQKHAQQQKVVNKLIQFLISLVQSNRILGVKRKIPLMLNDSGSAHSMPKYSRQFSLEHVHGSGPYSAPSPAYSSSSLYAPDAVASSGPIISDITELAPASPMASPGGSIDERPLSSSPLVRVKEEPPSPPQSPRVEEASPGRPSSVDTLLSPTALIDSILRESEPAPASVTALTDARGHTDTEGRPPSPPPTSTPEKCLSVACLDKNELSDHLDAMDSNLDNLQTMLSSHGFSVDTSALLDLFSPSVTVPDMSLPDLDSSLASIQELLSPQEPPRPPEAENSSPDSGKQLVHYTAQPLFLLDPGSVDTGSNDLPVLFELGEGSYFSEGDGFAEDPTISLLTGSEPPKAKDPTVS

ELF1, sequence (P32519 whole entry): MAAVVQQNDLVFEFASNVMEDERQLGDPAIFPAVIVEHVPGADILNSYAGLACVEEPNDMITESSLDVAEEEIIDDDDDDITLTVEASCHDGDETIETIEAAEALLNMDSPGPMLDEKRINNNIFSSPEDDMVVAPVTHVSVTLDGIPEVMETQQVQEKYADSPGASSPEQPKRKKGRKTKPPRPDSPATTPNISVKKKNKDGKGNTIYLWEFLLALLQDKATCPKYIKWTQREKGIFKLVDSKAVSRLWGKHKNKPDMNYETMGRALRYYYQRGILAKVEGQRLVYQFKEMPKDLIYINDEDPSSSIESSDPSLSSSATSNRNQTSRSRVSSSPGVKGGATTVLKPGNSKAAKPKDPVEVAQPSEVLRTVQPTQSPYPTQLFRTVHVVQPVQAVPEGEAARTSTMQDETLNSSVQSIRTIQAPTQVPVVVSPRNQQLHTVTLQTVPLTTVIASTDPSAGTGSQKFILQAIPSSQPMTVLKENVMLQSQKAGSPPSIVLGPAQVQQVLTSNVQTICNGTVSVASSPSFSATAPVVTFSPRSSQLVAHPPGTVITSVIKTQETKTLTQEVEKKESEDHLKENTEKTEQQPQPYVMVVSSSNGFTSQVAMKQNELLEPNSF

Take CAGCGC: the binding signal with FLI1 was 1.09 fold enrichment (6-mer frequency, TF over GST control); with ELK1 it was 1.03 fold enrichment (6-mer frequency, TF over GST control); with GABPA it was 1.01 fold enrichment (6-mer frequency, TF over GST control); in the assay with ERG it was 1.03 fold enrichment (6-mer frequency, TF over GST control); in the assay with ELF1 it was 1.08 fold enrichment (6-mer frequency, TF over GST control); with EHF, 1.01 fold enrichment (6-mer frequency, TF over GST control). Moreover, the binding signal in the assay with SPIB was 1.07 fold enrichment (6-mer frequency, TF over GST control); with ELK3 it was 1.06 fold enrichment (6-mer frequency, TF over GST control); with ELK4, 1.06 fold enrichment (6-mer frequency, TF over GST control); in the assay with ETV2 it was 1.07 fold enrichment (6-mer frequency, TF over GST control); with ETV3L it was 1.09 fold enrichment (6-mer frequency, TF over GST control); with ETV7, 1.02 fold enrichment (6-mer frequency, TF over GST control). For the same sequence, the binding signal with ETV3 was 1 fold enrichment (6-mer frequency, TF over GST control).
Regarding AGAAGG, in the assay with HSF1, the binding signal is 1.28 fold enrichment (6-mer frequency, TF over GST control).
